Laboratory results as given in PubChem BioAssay (NCATS).
Records with an inconclusive call do not appear. Calls of active or inactive are those of the source. Unless noted, calls follow the shape of the dose curve; as a rule, active = well fitted curve in the direction sought with a large enough effect; inconclusive = small, poorly fitted or top-dose-only effect, or another doubt; inactive = no such curve, though single readings can be large; an effect the other way counts as inactive or inconclusive.

Target: Cytochrome P450 2C19 (Homo sapiens) (UniProt P33261)
Sequence (P33261 whole entry, looked up): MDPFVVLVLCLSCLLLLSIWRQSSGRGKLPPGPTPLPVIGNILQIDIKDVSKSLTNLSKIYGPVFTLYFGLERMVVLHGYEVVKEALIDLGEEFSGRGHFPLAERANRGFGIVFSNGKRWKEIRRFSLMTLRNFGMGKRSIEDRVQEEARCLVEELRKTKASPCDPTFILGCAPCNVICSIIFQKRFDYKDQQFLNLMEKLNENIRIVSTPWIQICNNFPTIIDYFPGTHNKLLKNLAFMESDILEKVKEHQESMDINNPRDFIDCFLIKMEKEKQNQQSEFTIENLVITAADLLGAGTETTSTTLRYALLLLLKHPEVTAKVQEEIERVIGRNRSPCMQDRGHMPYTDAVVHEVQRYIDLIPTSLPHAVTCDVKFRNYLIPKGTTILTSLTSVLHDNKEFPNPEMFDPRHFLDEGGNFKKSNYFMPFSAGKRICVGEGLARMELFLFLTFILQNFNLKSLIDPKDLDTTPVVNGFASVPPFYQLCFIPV
Assay: qHTS Assay for Inhibitors and Substrates of Cytochrome P450 2C19 (AID 899); also: nearly all actives have a fitted effect of over 60% in size; also: potency is read from the fitted curve at half-maximal effect; as to activity, negative = inhibition: % is scaled to controls: 0 for no effect and ±100 for the full control effect
Settings: recombinant CYP2C19, luciferin-H EGE luminescence; series mostly up to 11.4 µM; activity, negative = inhibition: at the top concentration
Summary of the method: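 Reactions contain 5nM enzyme, 10uM Luciferin-H EGE (KM) and 50mM KPO4; compound preincubates 10 min at 37C, NADPH regeneration starts turnover for 60 min. Luminescence after detection reagent gives activity.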

Q: For CC(=O)OC[C@@H]1O[C@@H](O/N=C2/C[C@@H](O)[C@@H](O)[C@@H]3[C@@H]4C(=O)N(c5cccc(Oc6ccccc6)c5)C(=O)[C@H]4CC[C@H]23)[C@H](OC(C)=O)[C@H](OC(C)=O)[C@@H]1OC(C)=O, which “activity, negative = inhibition” value is on record?
A: The value was 45.9% (inactive).

Q: With CCC12C=C(/C=C/c3ccccc3)C(CC)(C1)C(c1ccccc1)CC2=O (configuration not stated) as the compound, how does the Potency read?
A: The Potency was 5010 nM (active).

Q: For COC(=O)NC(/C(C(=O)OC)=C(\C)NCc1ccccc1)c1ccc2ccccc2c1 (configuration not stated), which Potency is on record?
A: Its Potency is 63.1 nM (active).

Q: With COC(=O)C(/C=C/C(C)Cc1cc(Br)cc(OCc2ccccc2)c1OC)OCc1ccccc1 (configuration not stated) as the compound, how does the “activity, negative = inhibition” value read?
A: The value was -13.4% (inactive).

Tested on: not listed separately
Assay: Confirmation and Secondary Assay for Modulators of Hemoglobin Beta Chain Splicing at IVS2 654 locus (AID 910);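 also: HeLa cells stably carrying EGFP split by mutant beta-globin IVS2-654 intron; per-well total GFP intensity by laser scanning cytometry after 2-day treatment; % of control where 0% means no effect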
Settings: HeLa EGFP-654 splicing reporter, GFP fluorescence, 48 h; series mostly up to 46.1 µM; activation (splicing correction): at the top concentration
Summary of the method: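 Readout: per-well total peak green fluorescence (488 nm ex, 500–520 nm em) from objects 5–250 µm, reflecting correct splicing of an EGFP-654 reporter. Compounds were applied for 2 days at 37 °C to overnight-plated HeLa EGFP-654 cells; controls were DMSO and 500 nM IVS2-654 PNA.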

Q: Which “activation (splicing correction)” value does the source give for COc1c(CC(=O)c2cc3c(cc2O)OC(C)(C)C(O)C3)ccc2c1C=CC(C)(C)O2 (configuration not stated) here?
A: Its value is -4.35% (inactive).

Q: For CCCCCC(=O)O[C@@]1(C(C)=O)CCC2C3CCC4=CC(=O)CC[C@@]4(C)C3CC[C@]21C (some centres not stated), which “activation (splicing correction)” value is on record?
A: The value was -6.91% (inactive).

Q: Which “activation (splicing correction)” value does the source give for COc1ccc(-c2coc3c(OC)c(OC)cc(O)c3c2=O)cc1 here?
A: Its value is 2.77% (inactive).

Q: With CNC1CCC(c2ccc(Cl)c(Cl)c2)c2ccccc21 (configuration not stated) as the compound, how does the “activation (splicing correction)” value read?
A: Its value is -7.58% (inactive).

Q: For COc1cc(C2c3cc4c(cc3C(O)[C@H]3COC(=O)C23)OCO4)cc(OC)c1OC (some centres not stated), which outcome is on record?
A: The outcome was “inactive”.

Q: With C=CC(C1=CC(=O)C(OC)=C(OC)C1=O)c1ccccc1 (configuration not stated) as the compound, how does the “activation (splicing correction)” value read?
A: The value was -1.59% [at 38.3 µM] (inactive).

Q: For CCC1CN2CCc3cc(OC)c(OC)cc3C2CC1CC1NCCc2cc(OC)c(OC)cc21 (configuration not stated), which “activation (splicing correction)” value is on record?
A: Its value is -8.31% (inactive).

Q: For CC1(C)CC[C@]2(C(=O)O)C(O)C[C@@]3(C)C(=CCC4[C@@]5(C)CCC(O)C(C)(C)C5CC[C@@]43C)C2C1 (some centres not stated), which “activation (splicing correction)” value is on record?
A: The value was -1.15% [at 38.3 µM] (inactive).

Q: For CC(C)c1c(O)ccc2c1CCC1C(C)(C)CCC[C@@]21C (some centres not stated), which “activation (splicing correction)” value is on record?
A: Its value is -7.5% (inactive).

Q: Which “activation (splicing correction)” value does the source give for C#CCCCCCCCCCCCC(O)CC(O)COC(C)=O (configuration not stated) here?
A: The value was -7.54% (inactive).

Tested on: not listed separately
Assay: qHTS Assay for Identification of Small Molecule Agonists for Hypoxia Response Element Signaling Pathway (AID 914; active = well fitted activation curve with a large enough effect in the signal ratio, with a control signal flat, not every such curve was filed as active; the % refers to the signal ratio; also: % of control where 0% means no effect)
Settings: ME-180 (cervical carcinoma) HRE-bla reporter, beta-lactamase ratio, CoCl2, 17 h; hits give high values
Summary of the method: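 AC50 values come from titration-series %Activity, taken as the 460/530nm ratio of CCF4 fluorescence (excitation 405nm). CellSensor HRE-bla ME-180 cells were treated 17 hours at 37 C with compound plus an EC50 level of CoCl2.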

Q: For CCc1cc2c(nc1CC)CCN(CC/C(C)=N/OC[C@@H](O)[C@@H]1O[C@@H]3OC(C)(C)O[C@@H]3[C@H]1O)C2, which activation is on record?
A: The activation was -8.78% (inactive).

Q: Which activation does the source give for C/C(CCC(=O)OC[C@@H]1O[C@H](C#Cc2ccccc2)C=C[C@@H]1Oc1ccc(C)cc1)=N/OC[C@@H](C)[C@H](OCc1ccccc1)C(C)C here?
A: The activation was 14.9% (inactive).

Q: For CC(C)C(=O)N[C@@H]1CCCN1C(=O)/C=C\c1ccccc1, which activation is on record?
A: Its activation is 12.7% (inactive).

Tested on: not listed separately
Assay: Confirmation and Secondary Assay for Modulators of Hemoglobin Beta Chain Splicing at IVS2 705 locus (AID 930);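 also: HeLa cells stably expressing the EGFP-705 splicing reporter; % of control where 0% means no effect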
Settings: HeLa EGFP-705 splicing reporter, GFP fluorescence, 48 h; series mostly up to 46.1 µM; activation: at the top concentration
Summary of the method: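 Restored EGFP fluorescence after 2-day compound exposure reports splicing correction in IVS2-705 EGFP reporter HeLa cells; positive control was 500 nM splice-blocking PNA oligo. Signal measured as well total peak GFP intensity (488 nm excitation).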

Q: With COc1c(CC(=O)c2cc3c(cc2O)OC(C)(C)C(O)C3)ccc2c1C=CC(C)(C)O2 (configuration not stated) as the compound, how does the “activation” value read?
A: Its value is 0.879% (inactive).

Q: With CCCCCC(=O)O[C@@]1(C(C)=O)CCC2C3CCC4=CC(=O)CC[C@@]4(C)C3CC[C@]21C (some centres not stated) as the compound, how does the “activation” value read?
A: The value was 0.345% (inactive).

Q: For COc1ccc(-c2coc3c(OC)c(OC)cc(O)c3c2=O)cc1, which “activation” value is on record?
A: Its value is 4.58% (inactive).

Q: With CNC1CCC(c2ccc(Cl)c(Cl)c2)c2ccccc21 (configuration not stated) as the compound, how does the “activation” value read?
A: Its value is 0.495% (inactive).

Q: For COc1cc(C2c3cc4c(cc3C(O)[C@H]3COC(=O)C23)OCO4)cc(OC)c1OC (some centres not stated), which outcome is on record?
A: Its outcome is “inactive”.

Q: With C=CC(C1=CC(=O)C(OC)=C(OC)C1=O)c1ccccc1 (configuration not stated) as the compound, how does the “activation” value read?
A: The value was 2.38% [at 38.3 µM] (inactive).

Q: For CCC1CN2CCc3cc(OC)c(OC)cc3C2CC1CC1NCCc2cc(OC)c(OC)cc21 (configuration not stated), which “activation” value is on record?
A: The value was 4.26% (inactive).

Q: Which “activation” value does the source give for CC1(C)CC[C@]2(C(=O)O)C(O)C[C@@]3(C)C(=CCC4[C@@]5(C)CCC(O)C(C)(C)C5CC[C@@]43C)C2C1 (some centres not stated) here?
A: The value was -0.0143% [at 38.3 µM] (inactive).

Q: With CC(C)c1c(O)ccc2c1CCC1C(C)(C)CCC[C@@]21C (some centres not stated) as the compound, how does the “activation” value read?
A: Its value is 1.43% (inactive).

Q: For C#CCCCCCCCCCCCC(O)CC(O)COC(C)=O (configuration not stated), which “activation” value is on record?
A: Its value is -0.511% (inactive).
